# PubChem BioAssay (Tox21)
# “And” between values parts separate entries of the source, which are not always exact repeats. Equal values may be shown once. Records with an inconclusive call do not appear. A call without a number means that no potency is given here. More than one record can exist for a structure, and the calls need not agree. The source made the active and inactive calls. Calls come from the whole dose curve.
# Target: Beta-2 adrenergic receptor (Homo sapiens) (UniProt P07550)
# Assay: Adrenergic beta2 receptor (ADRB2) small molecule antagonists, cell-based qHTS assay (AID 1963592); note: nearly all actives have a fitted effect of over 50% in size
# Details: CHO-ADRB2 cells, isoproterenol-stimulated cAMP HTRF ratio, 0.5 h; series mostly up to 92.4 µM
# Description: U.S. Tox21 Program National Center for Advancing Translational Sciences [NCATS] Division of Preclinical Innovation [DPI] U.S. Environmental Protection Agency [EPA] National Institutes of Environmental Health Sciences [NIEHS] National Toxicology Program [NTP] U.S. Food and Drug Administration [FDA] Tox21 Assay Overview: Beta adrenergic receptors (Beta-ARs) belong to the G-protein coupled receptor (GPCR) superfamily, includes three subtypes - beta1, beta2, and beta3. Beta1-AR is the predominant receptor subtype expressed in the heart, and beta2-AR is expressed in the kidney, lung, blood vessel and in the heart, and beta3 is found in the adipocytes. Beta1 and 2 ARs couple to Gs protein and elevate cyclic adenosine mono phosphate (cAMP), which activates protein kinase A and leads to the downstream signaling responsible for the physiological actions. Beta-AR agonists or antagonists are the most prescribed therapeutic agents for heart failure and asthma, and these were one of the first target receptors for the rational drug design. Tox21 10K compound library was screened using the cAMP-Gs dynamic assay (Cisbio Bioassays, Shelton, CT) to identify agonists/antagonists of the Gs-coupled human adrenergic, beta2 receptor (ADRB2) in the CHO-ADRB2 cell line (Codex BioSolutions, Inc. Gaithersburg, MD), which stably over-expresses ADRB2. The principle of cAMP-Gs dynamic assay is based on HTRF technology, which facilitates the fluorescence resonance energy transfer (FRET) between donor Europium cryptate and acceptor d2-labeled cAMP. The cAMP generated within cells competes with the red acceptor, d2-labled cAMP, for binding to the monoclonal anti-cAMP-cryptate (Europium donor). An increase in intracellular cAMP leads to the disruption of FRET signal, and the signal is inversely proportional to the cAMP concentration. Propranolol HCl (Sigma-Aldrich, St. Louis, MO) was used as a positive control in the screening.
# Tox21 Assay Protocol Summary: CHO-ADRB2 cells were dispensed at 1,000/well in 4uL assay medium into white/solid 1536-well plates (Greiner Bio-One North America Inc., Monroe, NC) using a Multidrop Combi dispenser (ThermoFisher Scientific, Waltham, MA). The assay plates were incubated at 37C and 5% CO2 for an overnight (18-20hr). Then positive control and test compounds dissolved in DMSO were transferred to the assay plates at 23nL using a Pintool station (Wako, San Diego, CA). Following the compound and positive control transfer, 1uL agonist-stimulation mix containing 1nM Isoproterenol HCl, 100uM IBMX and 25uM Ro-20-1724 was added to each well of the assay plates using BioRAPTR Flying Reagent Dispenser (FRD, Beckman Coulter, Brea, CA). The assay plates were incubated at room temperature for 0.5hr. Then 2.5ul each d2-labled cAMP and anti-cAMP-cryptate solutions were added separately to each well of the assay plates using an FRD and the assay plates were incubated at room temperature for 1hr. The fluorescence signal was measured at two different wavelengths (665nm and 615nm) using an Envision plate reader (Perkin Elmer, Shelton, CT). Data were expressed as the ratio of 665 nm/615 nm.
# Potency is the fitted concentration of half-maximal effect.
# Beta-2 adrenergic receptor (Homo sapiens), sequence (P07550 whole entry, looked up): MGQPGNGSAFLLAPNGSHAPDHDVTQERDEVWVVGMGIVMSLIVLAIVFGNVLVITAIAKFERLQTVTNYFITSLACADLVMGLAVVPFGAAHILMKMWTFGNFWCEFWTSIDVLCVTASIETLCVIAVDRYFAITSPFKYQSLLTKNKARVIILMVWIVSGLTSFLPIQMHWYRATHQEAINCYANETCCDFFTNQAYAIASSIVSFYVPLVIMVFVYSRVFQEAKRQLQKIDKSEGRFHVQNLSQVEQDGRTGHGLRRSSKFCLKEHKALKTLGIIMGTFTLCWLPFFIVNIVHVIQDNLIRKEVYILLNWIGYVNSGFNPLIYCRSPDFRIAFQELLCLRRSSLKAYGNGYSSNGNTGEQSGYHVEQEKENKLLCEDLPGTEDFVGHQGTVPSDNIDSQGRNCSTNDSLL
row,Compound,Potency
1,O=c1c(O)c(-c2ccc(O)c(O)c2)oc2cc(O)cc(O)c12,inactive
2,CCCN(CCC)C(=O)SCC,inactive
3,NC(=O)c1cnccn1,inactive
4,CCCCCCOC(C)=O,inactive
5,COCC(C)N (stereo not given),inactive
6,CCCCCCOCCO,inactive
7,CC(C)(C)NC(=O)[C@H]1CC[C@H]2[C@@H]3CC[C@H]4NC(=O)C=C[C@]4(C)[C@H]3CC[C@]12C,inactive
8,OCC(O)CS (stereo not given),inactive
9,Oc1c(Cl)cc(Cl)c(Cl)c1Cc1c(O)c(Cl)cc(Cl)c1Cl,inactive and 48.6 µM (active)
10,Nc1cc([N+](=O)[O-])ccc1C(=O)O,inactive
11,OC[C@@H](O)[C@H](O)[C@H](O)[C@@H](O)CO,inactive
12,COCCCN,inactive
13,CCCCC(CC)COC(=O)C(C#N)=C(c1ccccc1)c1ccccc1 (stereo not given),inactive
14,O=C1O[C@H]([C@H](O)CO)C(O)=C1O,inactive
15,CCCCCCO,inactive
16,NNc1ccc(C(=O)O)cc1,inactive
17,CNC[C@H](O)[C@@H](O)[C@H](O)[C@H](O)CO,inactive
18,C=CC(C)(CCC=C(C)C)OC(C)=O (stereo not given),inactive
19,CC1=CC2C3CC(C=C3C)C2C1 (stereo not given),inactive
20,Cc1ccccc1C(OCCN(C)C)c1ccccc1 (stereo not given),inactive

row,Compound,Potency
1,O=S(=O)(O)c1ccc2cc(O)ccc2c1,inactive
2,CCCCC/C=C\C/C=C\CCCCCCCC(=O)O,inactive
3,CCCCOC(=O)CCCCCCCCC(=O)OCCCC,inactive
4,Nc1ccccc1[N+](=O)[O-],inactive
5,COc1ccc2[nH]cc(CCNC(C)=O)c2c1,inactive
6,Cc1cc(C(C)(C)C)c(O)c(C(C)(C)C)c1,inactive
7,CC(O)CN(CCN(CC(C)O)CC(C)O)CC(C)O (stereo not given),inactive
8,O=C1O[C@H]([C@@H](O)CO)C(O)=C1O,inactive
9,COc1ccc(C)cc1N,inactive
10,C/C=C/C(=O)N(CC)c1ccccc1C,inactive
11,C=CCc1ccc(O)c(OC)c1,inactive
12,Cc1cnc(NC(=O)C2=C(O)c3ccccc3S(=O)(=O)N2C)s1,inactive
13,CCCCCCCCCCC(CO)CCCCCCCC (stereo not given),inactive
14,CCCCCCCCCCCCCC[N+](C)(C)Cc1ccccc1,inactive
15,O=C1OC(c2ccc(O)cc2)(c2ccc(O)cc2)c2ccccc21,inactive
16,NC(=O)c1cccnc1,inactive
17,C/C=C/c1ccc(O)c(OC)c1,inactive
18,CCCCCCCCCCCCCO,inactive
19,Oc1ccc(Cl)cc1Cc1cc(Cl)ccc1O,48.6 µM (active)
20,CCCCCC1=CCCC1=O,inactive
